Outcome data for 34 compounds are collected here from PubChem BioAssay AID588651 (The Scripps Research Institute Molecular Screening Center, 2011).

Active and inactive are the calls of the source. Cut-off read from the data, not from the text of the source: active = inhibition above about 65%; inactive = the rest.

The assay has as its system Antitargets. Nature of the assay: Fam108b inhibitors and proteome off-target selectivity – biochemical, gel-based ABPP, recombinant soluble Fam108b, HTS hits, complex proteome, late-stage follow-up (AID 588651).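 Note: Fam108b spiked into mouse brain membrane proteome; tested at 20 µM.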 The following applies: FP-rhodamine labeling in proteome.
Consider `COc1ccc(/C=C/C(=O)OCC(=O)Nc2cccc(Oc3ccccc3)c2)c(OC)c1`, for which the result was inactive.

For the compound `Cc1ccc(S(=O)(=O)/N=C2\C=C(Nc3cccc(C(=O)O)c3)C(=O)c3ccccc32)cc1`, the result was inactive.

With `Oc1ccccc1C1Nc2cccc3cccc(c23)N1`, the outcome was inactive.

Regarding `Clc1ccccc1C(c1ccccc1)(c1ccccc1)n1ccnc1`, the result was inactive.

On to `CCN(CC)S(=O)(=O)c1cc(NC(=O)COC(=O)c2sc3ccccc3c2Cl)ccc1C`, for which the result was inactive.

`Cc1cc(NN=Cc2c(O)ccc3ccccc23)nc(-c2ccccc2O)n1`: the outcome was inactive.

As for `Nc1c(S(=O)(=O)c2cccc(Cl)c2)c2nc3ccccc3nc2n1N=Cc1ccc(O)c(O)c1`, the outcome was inactive.

Take `CC1=CC(=O)c2c(O)ccc(O)c2C1=O`: the result was inactive.

As for `O=[N+]([O-])c1ccc(NN=Cc2ccccc2O)cc1`, the result was inactive.

For the compound `Oc1ccc(C2Nc3cccc4cccc(c34)N2)c(O)c1`, the result was inactive.

Regarding `Cc1[nH]c2ccccc2c1C=NNC(=O)c1cccc(S(=O)(=O)Nc2cccc(C(F)(F)F)c2)c1`, the result was inactive.

With `O=C(Nc1ccc(-c2csc(Nc3cccc(C(F)(F)F)c3)n2)cc1)c1cccc(C(F)(F)F)c1`, the result was inactive.

For the compound `Cc1ccc2nc(CSc3nc(C)ccc3C#N)[nH]c2c1`, the result was inactive.

Consider `O=C1c2ccccc2-c2onc3ccc(NCCCn4ccnc4)c1c23`, for which the result was inactive.

For `COc1cccc(-n2c(SCc3cc(=O)oc4cc(O)c(O)cc34)nc3ccccc3c2=O)c1`, the result was inactive.

Regarding `CCN(c1ccccc1)S(=O)(=O)c1ccc(NC(=O)c2nc(S(C)(=O)=O)ncc2Cl)cc1`, the outcome was inactive.

With `COc1cccc2c1C(=O)c1c(O)c3c(c(O)c1C2=O)C[C@@](O)(C(=O)CO)C[C@@H]3O[C@H]1C[C@H](N)[C@H](O)[C@H](C)O1`, the outcome was inactive.

Turning to `COc1cc(-c2nc(-c3ccc4c(c3)-c3ccccc3S4(=O)=O)c(-c3ccccc3)[nH]2)cc(OC)c1O`, the outcome was inactive.

`O=S(=O)(c1cc(O)ccc1O)c1cccc2c(S(=O)(=O)c3cc(O)ccc3O)cccc12`: the outcome was inactive.

As to `O=c1oc(-c2ccccc2F)nc2scc(-c3ccccc3)c12`, the result was inactive.

In the case of `Cc1ccc(S(=O)(=O)Nc2ccccc2C(=O)Nc2nc(-c3ccc(F)cc3)cs2)cc1`, the result was inactive.

Take `O=C1C(SCCO)=C(SCCO)C(=O)c2ccccc21`: the outcome was inactive.

On to `O=C(Nc1ccc(F)cc1)Nc1ccc(N2CCCC2)c(S(=O)(=O)Nc2ccccc2Cl)c1`, for which the outcome was active.

On to `Cc1ccc(C)c(-n2c3nc(=O)[nH]c(=O)c-3cc3cc([N+](=O)[O-])ccc32)c1`, for which the outcome was inactive.

Turning to `Cc1ccc(-n2c(O)c(/C=N/Nc3ccc(S(=O)(=O)N4CCOCC4)cc3[N+](=O)[O-])c3ccccc3c2=O)c(C)c1`, the result was inactive.

With `Cc1nc2scc(-c3ccc(Cl)cc3)c2c(=O)o1`, the result was inactive.

With `Cc1cc(Nc2ccc(Cl)cc2)nc(NCc2ccccc2)n1`, the outcome was inactive.

As for `O=[N+]([O-])c1ccc(NN=Cc2c[nH]c3ccccc23)c(S(=O)(=O)Nc2ccc(Cl)cc2)c1`, the outcome was inactive.

As for `Nc1ccc2nc(-c3cccc(-c4nc5ccc(N)cc5[nH]4)c3)[nH]c2c1`, the outcome was inactive.

Take `O=C1C(Cl)=C(Nc2ccc3cn[nH]c3c2)C(=O)c2ccccc21`: the result was inactive.

On to `COc1cccc(C=NNc2nc(Nc3ccc([N+](=O)[O-])cc3)nc(N3CCCC3)n2)c1O`, for which the outcome was inactive.

For `Cc1cccc(N=Cc2nc(-c3ccccc3Br)oc2O)n1`, the outcome was inactive.

Regarding `Nc1cc(C(=O)O)c(N)c2c1C(=O)c1ccccc1C2=O`, the outcome was inactive.

For the compound `O=C(CCCSc1ccccc1)Nc1nc(-c2ccco2)c(-c2ccco2)s1`, the outcome was inactive.
